# Experimental data published in PubChem BioAssay (NCI).
# This is part of a sample that, as a whole, favours compounds with a hit. Of some 79,000 tested, about 15% had one in any assay. Values without a mark were called inactive. Active and inactive are the calls of the source. Cut-off read from the data, not from the text of the source: active = growth inhibition above about 70%; inactive = the rest.
# Key:
# [1] = NCI Yeast Anticancer Drug Screen. Data for the rad52 strain (AID 147);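 note: 0% = growth of vehicle-treated control cultures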; details: S. cerevisiae rad52 mutant growth inhibition, stronger effect = higher value
# Outline: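 Read-out: growth inhibition versus vehicle-treated controls. Cells were a DNA repair-deficient yeast strain treated with compounds.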
# [2] = NCI Yeast Anticancer Drug Screen. Data for the wt1 strain (AID 149);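 note: 0% = growth of vehicle-treated wt1 cultures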; details: S. cerevisiae wt1 strain (SPY 50644) growth inhibition, stronger effect = higher value
# Outline: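 Readout: yeast growth inhibition, normalised to vehicle controls, in the wt1 strain exposed to test compounds.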
# [3] = NCI Yeast Anticancer Drug Screen. Data for the rad50EPP+ strain (AID 151);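 note: 0% = growth of vehicle-treated control cultures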; details: S. cerevisiae rad50 mutant strain, stronger effect = higher value
# Outline: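 Growth inhibition read against vehicle controls in rad50EPP+ yeast, a strain altered in DNA damage repair, after compound exposure.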
# [4] = NCI Yeast Anticancer Drug Screen. Data for the mgt1 strain (AID 153); details: S. cerevisiae mgt1 mutant growth inhibition, stronger effect = higher value
# Outline: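 mgt1 yeast grown with test compound; read-out is growth inhibition versus vehicle-treated cultures.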
# [5] = NCI Yeast Anticancer Drug Screen. Data for the rad50 strain (AID 155);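 note: 0% = growth of vehicle-only cultures of the same strain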; details: S. cerevisiae rad50 strain growth inhibition, stronger effect = higher value
# Outline: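 Compounds were tested on a yeast strain with an engineered DNA damage repair alteration; the reported value is growth inhibition normalised to vehicle treatment.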
# [6] = NCI Yeast Anticancer Drug Screen. Data for the mec2-1 strain (AID 157); details: S. cerevisiae mec2-1 strain, stronger effect = higher value
# Outline: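 Yeast mec2-1 mutant treated with compound. Readout: growth inhibition vs vehicle controls.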
# [7] = NCI Yeast Anticancer Drug Screen. Data for the rad14 strain (AID 159);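 note: 0% = growth of vehicle-treated control cultures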; details: S. cerevisiae rad14 strain growth inhibition, stronger effect = higher value
# Outline: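 Compound-treated yeast with a defined DNA-repair lesion; growth inhibition normalised to vehicle-treated cultures.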
# [8] = NCI Yeast Anticancer Drug Screen. Data for the sgs1 mgt1 strain (AID 161);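 note: 0% = growth of cultures given vehicle only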; details: S. cerevisiae sgs1 mgt1 strain, stronger effect = higher value
# Outline: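 Genetically altered yeast, compound exposure, growth inhibition relative to vehicle.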
# [9] = NCI Yeast Anticancer Drug Screen. Data for the CLN2oe strain (AID 163);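 note: 0% = growth of vehicle-only control cultures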; details: S. cerevisiae CLN2oe strain, stronger effect = higher value
# Outline: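 Read-out: yeast growth inhibition, expressed relative to vehicle-only controls. The strain bears an engineered cell-cycle alteration.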
# [10] = NCI Yeast Anticancer Drug Screen. Data for the cln2 rad14 strain (AID 165);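 note: 0% = growth equal to vehicle treated cultures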; details: S. cerevisiae cln2 rad14 strain, stronger effect = higher value
# Outline: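 cln2 rad14 yeast strain; compound exposure; growth inhibition read vs vehicle controls.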
# [11] = NCI Yeast Anticancer Drug Screen. Data for the bub3 strain (AID 167); details: S. cerevisiae bub3 mutant strain, stronger effect = higher value
# Outline: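 Growth of a checkpoint-deficient yeast mutant is measured after compound exposure. Values represent inhibition relative to vehicle.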
# [12] = NCI Yeast Anticancer Drug Screen. Data for the wt2 strain (AID 169);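 note: 0% = growth of vehicle-treated yeast cultures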; details: S. cerevisiae wt2 strain growth inhibition, stronger effect = higher value
# Outline: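 Read-out: growth inhibition versus vehicle-treated control cultures after compound exposure of the yeast strain.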
# [13] = NCI Yeast Anticancer Drug Screen. Data for the mlh1 strain (AID 171);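 note: 0% = growth of vehicle-treated control cultures of the same strain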; details: S. cerevisiae mlh1 strain growth inhibition, stronger effect = higher value
# Outline: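 Read-out: growth inhibition versus vehicle controls. Strain: engineered yeast with a defined DNA repair or cell cycle defect, compound-treated.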
# [14] = NCI Yeast Anticancer Drug Screen. Data for the sgs1 strain (AID 173);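 note: 0% = growth of vehicle-only control cultures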; details: S. cerevisiae sgs1 mutant, stronger effect = higher value
# Outline: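 Read-out: yeast growth inhibition relative to vehicle controls, following compound exposure of a strain with a defined DNA repair/cell cycle alteration.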
# [15] = NCI Yeast Anticancer Drug Screen. Data for the mlh1 rad18 strain (AID 175); details: S. cerevisiae mlh1 rad18 strain growth inhibition, stronger effect = higher value
# Outline: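 Yeast w/ defined DNA-repair lesions; compound exposure; growth vs vehicle controls → % inhibition.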
# [16] = NCI Yeast Anticancer Drug Screen. Data for the rad18 strain (AID 177); details: S. cerevisiae rad18 mutant growth inhibition, stronger effect = higher value
# Outline: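 Readout: growth inhibition vs vehicle controls. Cells: genetically altered yeast strain, DNA repair defect.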
# [17] = at 5.0 µM (retest, dose inferred, filed as 0.5)
# [18] = at 50.0 µM (retest, dose inferred, filed as 5.0)
smiles,measurement,setting,value
CNC(=O)OCc1c(COC(=O)NC)c(C)n(-c2ccc(Br)cc2)c1C,growth inhibition,[1]; at 1.2 µM,-7%
same,growth inhibition,[1]; at 3.7 µM,-6%
same,growth inhibition,[1]; at 11.0 µM,-8%
same,growth inhibition,[1]; at 33.0 µM,6%
same,growth inhibition,[1]; at 100.0 µM,87% (active)
same,growth inhibition,[2]; at 1.2 µM,-41%
same,growth inhibition,[2]; at 3.7 µM,-38%
same,growth inhibition,[2]; at 11.0 µM,-37%
same,growth inhibition,[2]; at 33.0 µM,-32%
same,growth inhibition,[2]; at 100.0 µM,98% (active)
same,growth inhibition,[3]; at 1.2 µM,-25%
same,growth inhibition,[3]; at 3.7 µM,-19%
same,growth inhibition,[3]; at 11.0 µM,-24%
same,growth inhibition,[3]; at 33.0 µM,-25%
same,growth inhibition,[3]; at 100.0 µM,-3%
same,growth inhibition,[4]; at 1.2 µM,-15%
same,growth inhibition,[4]; at 3.7 µM,-17%
same,growth inhibition,[4]; at 11.0 µM,-20%
same,growth inhibition,[4]; at 33.0 µM,14%
same,growth inhibition,[4]; at 100.0 µM,99% (active)
same,growth inhibition,[5]; at 1.2 µM,-15%
same,growth inhibition,[5]; at 3.7 µM,-27%
same,growth inhibition,[5]; [17],27%
same,growth inhibition,[5]; at 11.0 µM,-17%
same,growth inhibition,[5]; at 33.0 µM,-2%
same,growth inhibition,[5]; [18],46%
same,growth inhibition,[5]; at 50.0 µM,30.4%
same,growth inhibition,[5]; at 100.0 µM,91% (active)
same,growth inhibition,[6]; at 1.2 µM,-37%
same,growth inhibition,[6]; at 3.7 µM,-24%
same,growth inhibition,[6]; [17],22%
same,growth inhibition,[6]; at 11.0 µM,-23%
same,growth inhibition,[6]; at 33.0 µM,-8%
same,growth inhibition,[6]; [18],23%
same,growth inhibition,[6]; at 50.0 µM,13%
same,growth inhibition,[6]; at 100.0 µM,97% (active)
same,growth inhibition,[7]; at 1.2 µM,-23%
same,growth inhibition,[7]; at 3.7 µM,-16%
same,growth inhibition,[7]; at 11.0 µM,-7%
same,growth inhibition,[7]; at 33.0 µM,73% (active)
same,growth inhibition,[7]; at 100.0 µM,98% (active)
same,growth inhibition,[8]; [17],4%
same,growth inhibition,[8]; [18],-61%
same,growth inhibition,[8]; at 50.0 µM,78% (active)
same,growth inhibition,[9]; at 1.2 µM,-7%
same,growth inhibition,[9]; at 3.7 µM,0%
same,growth inhibition,[9]; at 11.0 µM,-1%
same,growth inhibition,[9]; at 33.0 µM,-2%
same,growth inhibition,[9]; at 100.0 µM,69%
same,growth inhibition,[10]; [17],10%
same,growth inhibition,[10]; [18],-81%
same,growth inhibition,[10]; at 50.0 µM,30%
same,growth inhibition,[11]; at 1.2 µM,-29%
same,growth inhibition,[11]; at 3.7 µM,-18%
same,growth inhibition,[11]; [17],0%
same,growth inhibition,[11]; at 11.0 µM,-18%
same,growth inhibition,[11]; at 33.0 µM,41%
same,growth inhibition,[11]; [18],-63%
same,growth inhibition,[11]; at 50.0 µM,85% (active)
same,growth inhibition,[11]; at 100.0 µM,98% (active)
same,growth inhibition,[12]; at 1.2 µM,-28%
same,growth inhibition,[12]; at 3.7 µM,-19%
same,growth inhibition,[12]; at 11.0 µM,-19%
same,growth inhibition,[12]; at 33.0 µM,-13%
same,growth inhibition,[12]; at 100.0 µM,96% (active)
same,growth inhibition,[13]; at 1.2 µM,-26%
same,growth inhibition,[13]; at 3.7 µM,-13%
same,growth inhibition,[13]; at 11.0 µM,9%
same,growth inhibition,[13]; at 33.0 µM,59%
same,growth inhibition,[13]; at 100.0 µM,97% (active)
same,growth inhibition,[14]; at 1.2 µM,15%
same,growth inhibition,[14]; at 3.7 µM,12%
same,growth inhibition,[14]; at 11.0 µM,19%
same,growth inhibition,[14]; at 33.0 µM,32%
same,growth inhibition,[14]; at 100.0 µM,96% (active)
same,growth inhibition,[15]; [17],25%
same,growth inhibition,[15]; [18],84% (active)
same,growth inhibition,[15]; at 50.0 µM,86.8% (active)
same,growth inhibition,[16]; at 1.2 µM,-19%
same,growth inhibition,[16]; at 3.7 µM,-12%
same,growth inhibition,[16]; at 11.0 µM,-5%
same,growth inhibition,[16]; at 33.0 µM,43%
same,growth inhibition,[16]; at 100.0 µM,96% (active)
O=C(CN(c1ccccc1)c1ccccc1)n1nnc2ccccc21,growth inhibition,[1]; at 1.2 µM,18%
same,growth inhibition,[1]; at 3.7 µM,20%
same,growth inhibition,[1]; at 11.0 µM,14%
same,growth inhibition,[1]; at 33.0 µM,39%
same,growth inhibition,[1]; at 100.0 µM,85% (active)
same,growth inhibition,[2]; at 1.2 µM,10%
same,growth inhibition,[2]; at 3.7 µM,-11%
same,growth inhibition,[2]; at 11.0 µM,-19%
same,growth inhibition,[2]; at 33.0 µM,0%
same,growth inhibition,[2]; at 100.0 µM,82% (active)
same,growth inhibition,[3]; at 1.2 µM,15%
same,growth inhibition,[3]; at 3.7 µM,7%
same,growth inhibition,[3]; at 11.0 µM,15%
same,growth inhibition,[3]; at 33.0 µM,42%
same,growth inhibition,[3]; at 100.0 µM,71% (active)
same,growth inhibition,[4]; at 1.2 µM,6%
same,growth inhibition,[4]; at 3.7 µM,-20%
same,growth inhibition,[4]; at 11.0 µM,-10%
same,growth inhibition,[4]; at 33.0 µM,9%
same,growth inhibition,[4]; at 100.0 µM,88% (active)
same,growth inhibition,[5]; at 1.2 µM,-9%
same,growth inhibition,[5]; at 3.7 µM,-7%
same,growth inhibition,[5]; [17],-1%
same,growth inhibition,[5]; at 11.0 µM,14%
same,growth inhibition,[5]; at 33.0 µM,28%
same,growth inhibition,[5]; [18],76% (active)
same,growth inhibition,[5]; at 50.0 µM,74.5% (active)
same,growth inhibition,[5]; at 100.0 µM,84% (active)
same,growth inhibition,[6]; at 1.2 µM,-9%
same,growth inhibition,[6]; at 3.7 µM,0%
same,growth inhibition,[6]; [17],-6%
same,growth inhibition,[6]; at 11.0 µM,13%
same,growth inhibition,[6]; at 33.0 µM,23%
same,growth inhibition,[6]; [18],23%
same,growth inhibition,[6]; at 50.0 µM,78.6% (active)
same,growth inhibition,[6]; at 100.0 µM,85% (active)
same,growth inhibition,[7]; at 1.2 µM,-19%
same,growth inhibition,[7]; at 3.7 µM,-18%
same,growth inhibition,[7]; at 11.0 µM,-18%
same,growth inhibition,[7]; at 33.0 µM,2%
same,growth inhibition,[7]; at 100.0 µM,85% (active)
same,growth inhibition,[8]; [17],-15%
same,growth inhibition,[8]; [18],36%
same,growth inhibition,[8]; at 50.0 µM,47.7%
same,growth inhibition,[9]; at 1.2 µM,8%
same,growth inhibition,[9]; at 3.7 µM,-9%
same,growth inhibition,[9]; at 11.0 µM,-9%
same,growth inhibition,[9]; at 33.0 µM,4%
same,growth inhibition,[9]; at 100.0 µM,69%
same,growth inhibition,[10]; [17],-2%
same,growth inhibition,[10]; [18],-29%
same,growth inhibition,[10]; at 50.0 µM,52.2%
same,growth inhibition,[11]; at 1.2 µM,-21%
same,growth inhibition,[11]; at 3.7 µM,-19%
same,growth inhibition,[11]; [17],-42%
same,growth inhibition,[11]; at 11.0 µM,-35%
same,growth inhibition,[11]; at 33.0 µM,-19%
same,growth inhibition,[11]; [18],84% (active)
same,growth inhibition,[11]; at 50.0 µM,74.4% (active)
same,growth inhibition,[11]; at 100.0 µM,76% (active)
same,growth inhibition,[12]; at 1.2 µM,-7%
same,growth inhibition,[12]; at 3.7 µM,8%
same,growth inhibition,[12]; at 11.0 µM,-6%
same,growth inhibition,[12]; at 33.0 µM,6%
same,growth inhibition,[12]; at 100.0 µM,80% (active)
same,growth inhibition,[13]; at 1.2 µM,9%
same,growth inhibition,[13]; at 3.7 µM,6%
same,growth inhibition,[13]; at 11.0 µM,13%
same,growth inhibition,[13]; at 33.0 µM,36%
same,growth inhibition,[13]; at 100.0 µM,86% (active)
same,growth inhibition,[14]; at 1.2 µM,19%
same,growth inhibition,[14]; at 3.7 µM,16%
same,growth inhibition,[14]; at 11.0 µM,14%
same,growth inhibition,[14]; at 33.0 µM,32%
same,growth inhibition,[14]; at 100.0 µM,90% (active)
same,growth inhibition,[15]; [17],-21%
same,growth inhibition,[15]; [18],87% (active)
same,growth inhibition,[15]; at 50.0 µM,70.2% (active)
same,growth inhibition,[16]; at 1.2 µM,6%
same,growth inhibition,[16]; at 3.7 µM,14%
same,growth inhibition,[16]; at 11.0 µM,6%
same,growth inhibition,[16]; at 33.0 µM,30%
same,growth inhibition,[16]; at 100.0 µM,90% (active)
